Some test systems named below: NCI-H23 lung; NCI-H226 lung; NCI-H322M lung; HOP-62 NSCLC; NCI-H460 lung; HOP-92 NSCLC; NCI-H522 lung; A549/ATCC NSCLC; 786-0 renal; COLO 205 colon; DU-145 prostate; K-562 leukemia; MALME-3M melanoma; MDA-MB-231 breast; RXF 393 renal; SF-268 CNS; SF-295 CNS; SF-539 CNS; UACC-257 melanoma; M14 melanoma.
Common to all, as to assay: NCI-60 one-dose screen, 48 h (100 = growth as untreated, 0 = no growth, -100 = all killed)
Conditions in all cases: 10 µM unless noted

In PubChem BioAssay (NCI) one finds growth data, which are given here for eight compounds.

Compounds without any hit were thinned out: in the full panel of roughly 83,000, 20% have a hit.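 Single-concentration screen, 48 h exposure, 96-well plates. Endpoint: percent growth. Below 10 = active.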 Unmarked numbers belong to inactive results. The source made the active and inactive calls.

With `O=S(=O)(NCCCNc1nccc(-n2ccc3cccnc32)n1)c1cccc(C(F)(F)F)c1`, the growth is 108% in the assay with NCI-H23 lung; 104% with NCI-H226 lung; 106% in the assay with NCI-H322M lung; 112% with HOP-62 NSCLC; 104% in the assay on NCI-H460 lung; 106% in the assay with HOP-92 NSCLC. The growth was 98.1% with NCI-H522 lung; 101% with A549/ATCC NSCLC; 102% in the assay on 786-0 renal; 108% with COLO 205 colon; 101% in the assay with DU-145 prostate; 100% in the assay with K-562 leukemia. The growth in the assay on MALME-3M melanoma is 112%; in the assay on MDA-MB-231 breast it was 106%; in the assay on RXF 393 renal it was 103%; in the assay with SF-268 CNS it was 95.5%; in the assay on SF-295 CNS, 112%; with SF-539 CNS, 109%. Further, the values for the growth in the assay on UACC-257 melanoma and with M14 melanoma were 108% and 107%, respectively.
Turning to `CCCC(=O)Oc1ccc(/C(=C(\C)c2ccccc2)c2ccc(OCCN(CC)CC)cc2)cc1`, the growth with NCI-H23 lung is 87.6%; with NCI-H226 lung, 99.3%; in the assay on NCI-H322M lung it was 83.3%; with HOP-62 NSCLC it was 92.9%; with NCI-H460 lung, 69.8%; in the assay with HOP-92 NSCLC, 57.7%. Further, the growth in the assay on NCI-H522 lung was 72.1%; with A549/ATCC NSCLC it was 67.2%; with 786-0 renal it was 71%; with COLO 205 colon, 51%; in the assay with DU-145 prostate, 102%; in the assay on K-562 leukemia, 16%. Also, the growth in the assay with MALME-3M melanoma was 70.3%; with MDA-MB-231 breast, 92.6%; in the assay with RXF 393 renal it was 61.1%; in the assay with SF-268 CNS, 77.2%; in the assay with SF-295 CNS it was 91.4%; in the assay on SF-539 CNS it was 60.4%. Further, the growth in the assay with UACC-257 melanoma is 67.6%; with M14 melanoma, 40.7%.
As for `COc1cc(-c2nc(N=Nc3c(O)[nH]c4ccc(Br)cc34)[nH]c(=O)c2C#N)cc(OC)c1OC`, the growth is 102% with NCI-H23 lung; 84.1% in the assay with NCI-H226 lung; 99.4% in the assay on NCI-H322M lung; 105% with HOP-62 NSCLC; 104% in the assay on NCI-H460 lung; 92.8% in the assay with HOP-92 NSCLC. In addition, the growth with NCI-H522 lung was 84.9%; in the assay with A549/ATCC NSCLC it was 99.4%; with 786-0 renal, 99.8%; with COLO 205 colon, 114%; with DU-145 prostate, 103%; in the assay on K-562 leukemia it was 90.9%. The growth was 94.9% in the assay on MALME-3M melanoma; 93.9% with MDA-MB-231 breast; 102% in the assay with RXF 393 renal; 101% with SF-268 CNS; 91.1% in the assay with SF-295 CNS; 96% with SF-539 CNS. Further, the growth in the assay with UACC-257 melanoma was 91.9%; with M14 melanoma it was 97.1%.
In the case of `NC1N=C(SCC(=O)N2CCN(c3cc4c(cc3F)c(=O)c(C(=O)O)cn4C3CC3)CC2)NC(=O)/C1=C/c1ccc(Cl)cc1` (stereo not given), the growth in the assay with NCI-H23 lung was 103%; in the assay with NCI-H226 lung it was 106%; in the assay on NCI-H322M lung, 107%; in the assay on HOP-62 NSCLC it was 103%; in the assay with NCI-H460 lung, 110%; in the assay with HOP-92 NSCLC it was 114%. Besides, the growth in the assay with NCI-H522 lung was 94.7%; with A549/ATCC NSCLC, 103%; in the assay with 786-0 renal, 103%; in the assay on COLO 205 colon it was 115%; in the assay on DU-145 prostate, 112%; in the assay with K-562 leukemia, 99.2%. Moreover, the growth in the assay with MALME-3M melanoma was 108%; in the assay with MDA-MB-231 breast, 104%; with RXF 393 renal, 110%; with SF-268 CNS, 96.2%; in the assay with SF-295 CNS, 94.4%; in the assay on SF-539 CNS, 97.8%. Further, the growth in the assay on UACC-257 melanoma was 105%; with M14 melanoma, 104%.
As to `Cn1c(=O)cc(NC(=O)CN2CCN(c3cc4c(cc3F)c(=O)c(C(=O)O)cn4C3CC3)CC2)[nH]c1=O`, the growth in the assay with NCI-H23 lung is 99.9%; in the assay on NCI-H226 lung it was 95.5%; in the assay with NCI-H322M lung, 102%; in the assay on HOP-62 NSCLC it was 98.9%; with NCI-H460 lung it was 105%; in the assay on HOP-92 NSCLC, 99.8%. Moreover, the growth with NCI-H522 lung is 91.7%; in the assay with A549/ATCC NSCLC, 98.8%; with 786-0 renal, 102%; with COLO 205 colon it was 106%; in the assay on DU-145 prostate it was 103%; in the assay with K-562 leukemia it was 100%. In addition, the growth was 104% with MALME-3M melanoma; 98.5% in the assay on MDA-MB-231 breast; 102% in the assay on RXF 393 renal; 92.7% in the assay with SF-268 CNS; 101% with SF-295 CNS; 102% in the assay with SF-539 CNS. In addition, the growth was 100% with UACC-257 melanoma and 96.5% in the assay on M14 melanoma.
As for `COc1ccc(-c2nc(N3CCCC3=O)sc2Br)cc1OC`, the growth was 95.7% in the assay on NCI-H23 lung; 93.8% with NCI-H226 lung; 96.6% in the assay with NCI-H322M lung; 103% with HOP-62 NSCLC; 108% in the assay on NCI-H460 lung; 113% in the assay on HOP-92 NSCLC. Besides, the growth with NCI-H522 lung was 89.1%; in the assay with A549/ATCC NSCLC, 96.8%; in the assay on 786-0 renal, 97.5%; with COLO 205 colon, 112%; in the assay with DU-145 prostate it was 114%; with K-562 leukemia it was 94%. Also, the growth in the assay with MALME-3M melanoma is 111%; in the assay with MDA-MB-231 breast, 93.7%; in the assay with RXF 393 renal it was 89.9%; in the assay on SF-268 CNS it was 104%; in the assay with SF-295 CNS, 93.5%; with SF-539 CNS, 96.9%. In addition, the growth in the assay with UACC-257 melanoma is 98.5%; in the assay on M14 melanoma it was 116%.
For `Cc1cc(N/N=C/c2nc(-c3ccc(Br)cc3)oc2C)c2cc(Br)ccc2n1`, the growth in the assay on NCI-H23 lung is 103%; with NCI-H226 lung, 113%; in the assay on NCI-H322M lung, 82.8%; in the assay with HOP-62 NSCLC, 105%; in the assay on NCI-H460 lung it was -13.1% (active); with HOP-92 NSCLC, 78.8%. The growth in the assay with NCI-H522 lung is 48%; in the assay on A549/ATCC NSCLC, 32.8%; in the assay on 786-0 renal, 29.2%; with COLO 205 colon, 99.7%; in the assay on DU-145 prostate it was 34.6%; in the assay on K-562 leukemia, -29.2% (active). For the same compound, the growth was 17.4% in the assay with MALME-3M melanoma; 55.9% in the assay with MDA-MB-231 breast; 92.8% in the assay with RXF 393 renal; 75.1% in the assay on SF-268 CNS; 96.7% in the assay on SF-295 CNS; 89% in the assay with SF-539 CNS. Further, the growth in the assay with UACC-257 melanoma was 95.8%; in the assay with M14 melanoma it was 57.5%.
For `O=C(Nc1ccc2c(c1)OCO2)C(=O)c1c[nH]c2cc(F)ccc12`, the growth in the assay with NCI-H23 lung was 79.6%; in the assay with NCI-H226 lung, 73%; with NCI-H322M lung, 65.3%; in the assay with HOP-62 NSCLC, 54.4%; with NCI-H460 lung, 41.3%; in the assay on HOP-92 NSCLC, 42.2%. Also, the growth in the assay on NCI-H522 lung was 61.2%; in the assay on A549/ATCC NSCLC, 48.9%; with 786-0 renal, 57.7%; with COLO 205 colon it was 83.1%; with DU-145 prostate, 34.5%; in the assay with K-562 leukemia, 26.4%. The growth in the assay with MALME-3M melanoma is 73%; in the assay on MDA-MB-231 breast, 25.6%; in the assay with RXF 393 renal, 75.4%; in the assay on SF-268 CNS it was 47.6%; in the assay with SF-295 CNS, 24.2%; with SF-539 CNS, 56.1%. Further, the growth with UACC-257 melanoma was 64.4%; in the assay with M14 melanoma, 29.9%.
